From PubChem
NALP3 yeast inh = blocks the NALP3 inflammasome reconstituted in yeast. Yeast reconstituted NLRP3/ASC/caspase-1, beta-gal luminescence, 24 h. inhibition, % at 10 µM. hit rate 0.39% among 330,000;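 active means inhibition of 50% or more; inactive means inhibition below 50%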
V-ATPase pHluor = alters yeast V-ATPase proton transport; S. cerevisiae, pHLuorin cytosolic pH fluorescence; response, % at 10 µM; hit rate 0.37% among 350,000; in the data active means response mostly above about 7.3%, no sharp cut-off; inactive means mostly below about 5.4%; further: actives read high
tim23-1 inh = tim23-1 yeast growth inhibition. S. cerevisiae tim23-1 growth, BacTiter-Glo luminescence, 24 h. inhibition, % at 20 µM. hit rate 1.3% among 330,000;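 active means growth inhibition of the mutant yeast at or above 50%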;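 further: temperature-sensitive mutant grown at 25 °C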
tim10-1 inh = inhibits growth of tim10-1 mutant yeast; S. cerevisiae tim10-1 ts strain growth, BacTiter-Glo, 24 h; inhibition, % at 20 µM; hit rate 2.2% among 330,000; AID 463190;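 active means inhibition of at least 40%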;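 further: mutant grown at 25 °C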
TIM10 inh = growth inhibitors of TIM10 yeast strain; S. cerevisiae TIM10 strain growth, BacTiter-Glo luminescence, 24 h; inhibition, % at 10 µM; hit rate 1.4% among 330,000; AID 463195;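 active means inhibition of 40% or more at the single tested concentration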;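 further: wild-type TIM10 isogenic control strain grown at permissive 25 °C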
NALP1 inh = inhibitors of NALP1 inflammasome in yeast | S. cerevisiae NALP1/ASC/caspase-1 growth, X-gal OD620, 72 h | inhibition, % at 10 µM | hit rate 0.61% among 280,000; in the data active means inhibition mostly above about 24%, no sharp cut-off; inactive means mostly below about 32%
TIM10 conf = confirmation of TIM10 yeast growth inhibitors; hit rate 63% among 4,600; shares compounds with TIM10 inh; inhibition, % at 10 µM; S. cerevisiae tim10 strain growth, BacTiter-Glo luminescence, 24 h;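 active means inhibition of yeast growth at or above a set limit in either of two replicates at 10 µM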; further: this counterscreen used the strain with wild-type TIM10
Of the large screens only hits and unclear results are named; the others gave an inactive call (follow-up assays come after a bar, where shown). Compounds with a hit are over-represented: about 4.2% of the library has one in this group of screens.

Cc1ccc(Cl)cc1NC(=S)N1CCC(c2ccccc2)C1 (configuration not stated)	TIM10 inh 52 | TIM10 conf 37
COc1cc(OC)cc(C(=O)NCc2nc(-c3ccccc3)no2)c1	TIM10 inh 90.8 | TIM10 conf inactive
O=C(Nc1ccncc1)c1cn(-c2ccccc2)nc1-c1cccs1	TIM10 inh 44 | TIM10 conf 53
COc1ccc(S(=O)(=O)N2CCN(c3ccccc3)CC2)cc1OC	none (no result: NALP3 yeast inh, tim23-1 inh, tim10-1 inh, TIM10 inh, NALP1 inh)
COc1ccc(N2CCC(CNC(=S)Nc3cccc(OC)c3)C2)cc1 (configuration not stated)	none (no result: V-ATPase pHluor)
O=C(Nc1ccccc1)Nc1cccc(C(F)(F)F)c1	none
c1ccc(CCNc2ncnc3ccccc23)cc1	none
Cc1nc(S/C(C(=O)O)=C2/C(=O)Nc3ccccc32)n[nH]1	TIM10 inh 41 (no result: NALP1 inh) | TIM10 conf 38
C=CCN=Cc1sc2ccc(OCC)cc2c1O	none (no result: V-ATPase pHluor)
COC(=O)Cc1c(O)ccn(CCc2c[nH]c3ccc(OC)cc23)c1=O	none
CC1(C)NC(=O)N(CCCCOc2ccc(Cl)cc2C=O)C1=O	none
Cc1ccc[n+](C(C)C(=O)Nc2ccc(C)c([N+](=O)[O-])c2)c1 (configuration not stated)	none
O=S(=O)(c1ccc2c(c1)OCCO2)N1CCN(Cc2ccccc2)CC1	TIM10 inh 43 | TIM10 conf inactive
Cc1cc(C)nc(N/N=C/c2ccccc2OCc2cccc(Br)c2)n1	TIM10 inh 48 | TIM10 conf inactive
CCOc1ccc(N(CC(=O)NC2CCCCC2)C(=O)CSc2nnc(COc3ccccc3)o2)cc1	none
Cc1[nH]c(=O)[nH]c(=O)c1/C=N/NC(=O)[C@@H](NC(=O)OC(C)(C)C)C(C)C	none
Cc1nn(Cc2ccc(F)cc2)c(Cl)c1/C=N/NC(=O)c1cccnc1	none
Cc1ccc2oc(=O)c3cc(C(=O)N4CCN(C(=O)c5ccco5)CC4)sc3c2c1	none (no result: V-ATPase pHluor)
Clc1c(CSc2nc3ccccc3o2)nc2ccccn12	TIM10 inh 43.2 | TIM10 conf inactive
Fc1ccc(C(c2nnnn2C2CCCC2)N2CCc3ccccc32)cc1 (configuration not stated)	TIM10 inh 45 | TIM10 conf inactive
FC(F)(F)c1cccc(NC(=S)NCc2ccccc2)c1	TIM10 inh 47 | TIM10 conf 49
Cc1cccc(-n2c(SCC(N)=O)nnc2-c2ccco2)c1	none
Cc1ccc2cc3cc(C(=O)N4CCCCC4C)oc3nc2c1 (configuration not stated)	TIM10 inh 50.4 | TIM10 conf inactive
Cc1ccc2nc(-c3ccncc3)c(NC3CCCCC3)n2c1	TIM10 inh 43 | TIM10 conf 42
Cc1oc(-c2ccccc2)cc1C(=O)Nc1cccc(/C=C\C(=O)O)c1	none
Cc1nc(NC(=S)NC(=O)c2cccs2)ccc1Br	none
COc1ccc(CCN(C)C(=S)NC(=O)c2ccc(F)cc2Cl)cc1OC	TIM10 inh 45 | TIM10 conf inactive
Cc1ccc2cc3cc(C(=O)NCCCN4CC(C)CC(C)C4)oc3nc2c1 (configuration not stated)	TIM10 inh 61.4 | TIM10 conf inactive
Cn1c(-c2ccc(F)cc2)cnc1NCc1cc2c(cc1[N+](=O)[O-])OCO2	none
O=C(OCc1cccc2ccccc12)C1CC(=O)N(c2ccccc2)C1 (configuration not stated)	none
O=C(CCC(=O)N1CCCCCC1)Nc1ccc([N+](=O)[O-])cc1	none
CC(c1ccco1)N(C(=O)c1ccccc1NS(=O)(=O)c1ccc(Cl)cc1)c1ccccn1 (configuration not stated)	TIM10 inh 44.7 | TIM10 conf 40.6
CCc1cccc(C)c1NC(=S)NCC1CCN(c2ccc(OC)cc2)C1 (configuration not stated)	TIM10 inh 57 | TIM10 conf 59
COc1cccc(/C=N/NC(N)=S)c1OCc1cccc(Cl)c1	TIM10 inh 45.6 | TIM10 conf 47.8
COC(=O)C1C2C=CC3(CN(c4cccc(C)c4)C(=O)C13)O2 (configuration not stated)	TIM10 inh 94 | TIM10 conf inactive
O=C(NC1CC1)c1ccc2snnc2c1	none
CCc1cccc(CC)c1NC(=S)NCc1ccc2c(c1)OCO2	TIM10 inh 41.0 | TIM10 conf inactive
COc1cc(/C=C/C(=O)c2ccc(F)cc2)cc(OC)c1OC	TIM10 inh 42 | TIM10 conf 42
CC(C)(C)C1CCC(CN2C(Nc3ccccc3)=NC[C@@H]2Cc2ccccc2)CC1 (some centres not stated)	TIM10 inh 48.9 (no result: NALP1 inh) | TIM10 conf 52.9
O=C(NC1CCCCCC1)c1cc(S(=O)(=O)N2CCOCC2)ccc1N1CCCCC1	TIM10 inh 43.7 | TIM10 conf inactive
O=C(Nc1ccc(Br)cn1)c1ccc2nccnc2c1	none (no result: NALP1 inh)
CCCNC(=O)c1ccc2c(c1)ncn2-c1cc(C)cc(C)c1	TIM10 inh 42 | TIM10 conf inactive
COc1cccc2cc(/C(=N/O)c3ccccc3)oc12	TIM10 inh 55 | TIM10 conf 42
N#C/C(=C\c1ccc(C(=O)O)cc1)S(=O)(=O)c1cc(Br)ccc1Br	TIM10 inh 42.5 | TIM10 conf inactive
CC(C)c1ccc(NC(=O)COc2ccccc2)cc1	none
Cc1cccc(NNC(=S)Nc2c(C)cccc2C)c1	TIM10 inh 45 | TIM10 conf 36
COc1ccc(S(=O)(=O)N2CCOCC2)cc1NC(=O)COC(=O)C1COc2ccccc2O1 (configuration not stated)	none
COc1cccc(C(=O)NC2CC(C)(C)NC(C)(C)C2)c1OC	TIM10 inh 61 | TIM10 conf inactive
Cc1ccc(/C=N/n2cc(-c3ccccc3)[nH]c2=S)s1	TIM10 inh 41, NALP1 inh 25 | TIM10 conf 42
C/C(=N\NC(=O)CNc1cccc2ccccc12)c1ccccc1	TIM10 inh 42.3 | TIM10 conf inactive
COc1ccc(NS(=O)(=O)c2c(F)cccc2F)cc1S(=O)(=O)N1CCOCC1	none (no result: NALP1 inh)
COc1cc(OC)cc(-c2nc3ccccc3c(=O)n2OC(=O)c2ccccc2C)c1	TIM10 inh 48 | TIM10 conf inactive
Cc1occc1C(=O)N/N=C/C=C\c1ccccc1[N+](=O)[O-]	none
CCn1c(/C=C/c2ccccc2Cl)nc2ccccc2c1=O	none
Cc1ccccc1C1NC(c2ccccc2C)C([N+](=O)[O-])C(C)(C)C1[N+](=O)[O-] (configuration not stated)	none
Cc1ccc(-n2cc3c(-c4cccc(Br)c4)nnc(C)c3n2)cc1	TIM10 inh 44.4 (no result: NALP1 inh) | TIM10 conf 30.7
C=CCN=c1scc(-c2ccccc2)n1/N=C/c1ccccn1	TIM10 inh 48 | TIM10 conf 43
O=C(C(Cc1ccccc1)n1cccc1)N1CCCCC1 (configuration not stated)	none
Cc1ccc(N(CCC#N)C(=O)COC(=O)C2CCN(c3ccc(C(F)(F)F)cn3)CC2)cc1	none (no result: NALP1 inh)
